The inhibition is the relative decrease from the control value, in per cent.

91 molecules from PubChem BioAssay AID720596 (The Scripps Research Institute Molecular Screening Center, 2013) can be followed below.

Hit rate of the full screen: of about 370,000 compounds, about 1,600 (0.43%) were called active. Shown is part of a subset that was picked to be rich in actives. A number with no mark means an inactive call. Rule as the data show it: active = inhibition above about 24%; inactive = the rest.

In the test the target is Major prion protein (Homo sapiens) (UniProt P04156). Kind of test: inhibitors of human cell surface prion protein PrPC, primary screen, cell-based, TR-FRET (AID 720596). Also: 0% = median of the test wells and 100% = reference compound wells. The settings on record: TR-FRET read-out, at 13.8 µM, stronger effect = higher value. In general terms: TR-FRET usually uses a lanthanide donor and a delayed reading to cut background.
In the case of `O=C(COC(=O)c1cc2c(s1)CCCC2)NCc1ccccc1Cl`, the inhibition was 0.1%.
As for `COc1ccc(CC(=O)NC(C)c2ccc(Cl)c(Cl)c2)cc1S(=O)(=O)N1CCOCC1` (stereo unspecified), the inhibition was 4.45%.
With `C[C@H]1CN([C@@H](C)CO)C(=O)c2cc(C3=CCCCC3)cnc2O[C@@H]1CN(C)C(=O)Cc1ccccc1` the figure was -9.73%.
With `OCCCNc1nccc(-c2cc(Nc3cccc(Cl)c3)ncn2)n1` the figure was 29.2% (active); with `CC(=O)N1C[C@@H](CO)[C@@H](N(C)C(=O)c2ccco2)C[C@H]1c1ccccc1`, -3.63%.
With `CCc1ccc(Oc2coc3cc(OC(=O)c4cc5ccccc5oc4=O)ccc3c2=O)cc1` the figure was -6.51%.
For the molecule `O=C(CNC(=O)c1ccccc1)OC(C(=O)Nc1cc([N+](=O)[O-])ccc1F)c1ccccc1` (stereo unspecified), the inhibition was 9.58%.
With `CCC(C)N(C(=O)COC(=O)c1nc(Cl)ccc1Cl)C1CCS(=O)(=O)C1` (stereo unspecified) the figure was 5.66%.
Take `CCCCCCCCn1c2c(c(=N)c3c1CCC3)CCCC2`: the inhibition is 34.1% (active).
With `NC(=O)COc1ccc(NC(=O)c2ccccc2-c2ccccc2)cc1` the figure was 2.41%.
With `Cc1ccc(NS(=O)(=O)c2cccs2)cc1S(=O)(=O)N1CCCCCC1` the figure was 2.21%; with `CCc1ccc(OCC(=O)N(Cc2ccccc2)C2CCS(=O)(=O)C2)cc1` (stereo unspecified), 7.58%; with `CSc1ncc(C(=O)Nc2ccc(C)cc2C)c(C)n1`, -0.45%.
Take `CCCCC(CC)CNCc1cccn1CCN1CCOCC1` (stereo unspecified): the inhibition was -0.03%.
Consider `CCC(C)[C@@H](C(=O)OC)N(CCc1cn(Cc2ccccc2)nn1)S(=O)(=O)c1ccccc1Br` (stereo partly specified), for which the inhibition was 2.07%.
With `Cc1[nH]n(-c2ccccc2)c(=O)c1/C=N/NC(=O)c1ccoc1C`, the inhibition was 43.4% (active).
Consider `Cc1ccc(-c2nc3ccccc3c(=O)n2-c2ccc(Br)cn2)cc1`, for which the inhibition was 0.03%.
With `CN(C)CCNC(=O)c1ccc(Cl)c2cc3ccccc3nc12` the figure was 34.5% (active).
For the molecule `Cc1cc(=O)n2[nH]c(-c3sccc3-n3c(C)ccc3C)cc2n1`, the inhibition is 13.4%.
For the molecule `N#Cc1c(-c2ccc(Cl)cc2)c2c([nH]c1=S)CCCC2`, the inhibition was -2.9%.
`CCc1c(C)nc2cc(C)[nH]n2c1=O`: the inhibition is 1.02%.
Turning to `Cc1cccc(C(=O)Nc2c(-c3ccc(F)cc3)nc3ncccn23)c1`, the inhibition is 0.67%.
With `Cc1cccc(CS(=O)(=O)c2ncc(Cl)c(C(=O)Nc3ccc(F)cc3)n2)c1` the figure was 54.3% (active); with `O=C(N/N=C/c1c(O)n(C2CC2)c(=S)[nH]c1=O)c1ccccc1Cl`, 6.86%; with `COc1ccc(-c2cc(C(F)(F)F)nc(SCCC(=O)NCc3ccco3)n2)cc1`, -0.14%.
With `O=C(/C(=N\O)n1cncn1)c1ccc(Br)cc1Br` the figure was -3.03%; with `Cc1c(S(=O)(=O)N2CC(C)CC(C)C2)c(=O)n(C)c(=O)n1C` (stereo unspecified), 5.95%.
Take `COc1ccc2ccccc2c1CNc1nnnn1C`: the inhibition is -6.2%.
For `Cc1cc(C)n(CCNS(=O)(=O)c2ccc(Cl)cc2)n1`, the inhibition is -3.39%.
Consider `COc1ccc(Cn2cccc(NC(=O)Nc3ccc(C#N)cc3)c2=O)cc1`, for which the inhibition is 4.26%.
With `COc1ccc(NC(=O)COC(=O)CNC(=O)C2CCCCC2)cc1` the figure was 31.5% (active).
Take `COc1ccc2c(c1)[C@@]13CCCCC1[C@@H](C2)NCC3` (stereo partly specified): the inhibition is 1.48%.
On to `COc1ccc(C(=O)N2CCCCC2c2cc(C(=O)Nc3ccc(F)c(Cl)c3)no2)cc1` (stereo unspecified), for which the inhibition was -1.86%.
Turning to `COc1ccc(Cl)cc1NC(=O)COc1ccc2c(c1)OCO2`, the inhibition was 0.61%.
With `CCN(CC(=O)NCc1ccc(Cl)cc1)C(=O)CSc1ccccc1` the figure was 9.76%; with `Oc1c(Cl)cc(Cl)c(Cl)c1Cc1c(O)c(Cl)cc(Cl)c1Cl`, 28.9% (active).
With `COc1ccc(C)cc1NC(=O)CSc1nnc2ccc(-c3ccccn3)nn12` the figure was -1.48%; with `O=C(O)C#Cc1cccc2ccccc12`, 17.9%.
With `COCn1c(C(O)c2ccccc2)cc2ccccc21` (stereo unspecified) the figure was 6.96%; with `COC(=O)CSc1nc(C2CC2)nc2ccccc12`, 34% (active).
On to `CCOc1ccc(S(=O)(=O)N(CC(=O)O)c2ccccc2)cc1`, for which the inhibition is -3.25%.
With `C=CCOc1cccc(C2C(C(=O)c3ccc(C)o3)=C(O)C(=O)N2CCN2CCOCC2)c1` (stereo unspecified) the figure was -10.8%.
Regarding `O=C(COC(=O)c1ccccc1SCC(=O)NC1CCCCC1)NC1CCCCC1`, the inhibition was 52.2% (active).
With `CCCn1c(=S)[nH]c2ccc(C(F)(F)F)cc21` the figure was 12.2%; with `CC1(c2ccc3ccccc3c2)NC(=O)NC1=O` (stereo unspecified), 9.52%.
With `CC/C(=N\O)C(C)(C)/[N+]([O-])=C/c1ccc(Br)cc1` the figure was 10.7%; with `O=C(Cc1ccccc1)Nc1cccc(NC(=O)c2ccccc2)c1`, 30.2% (active).
On to `COc1ccc(-n2nnnc2SCc2nc(N)nc(N3CCOCC3)n2)cc1`, for which the inhibition was 2.17%.
With `C#CCSc1nnc(-c2sc3ccccc3c2Cl)o1` the figure was 3.9%; with `O=C(COc1ccc2ccc(=O)oc2c1)NCC(O)c1ccccc1` (stereo unspecified), -8.2%.
For the molecule `CCCCNc1c(-c2cccc(Sc3ccc(OC)cc3)c2)nc2ccccn12`, the inhibition is 24.6% (active).
Turning to `CCN(CC)c1ccc(S(=O)(=O)N2CCOCC2)cc1NC(=O)CSc1cccc[n+]1[O-]`, the inhibition was -5.4%.
As for `O=C(N/C(=C\c1ccc(F)cc1)C(=O)N1CCCCCC1)c1ccccc1`, the inhibition is -7.9%.
With `C=CCn1c(SCC(=O)c2c(N)n(C)c(=O)n(C)c2=O)nc2sc(CC)cc2c1=O` the figure was 2.42%.
With `CC1(C)CC(=O)C2=C(C1)NCN(CCCN1CCOCC1)C2` the figure was -0.29%.
For `CC1(c2ccccc2)NC(=O)N(CC(=O)N2CC(=O)Nc3ccccc32)C1=O` (stereo unspecified), the inhibition is 1.68%.
With `Cc1ccc(CNC(=O)Nc2nnc([C@H]3C[C@H](O)[C@@H](CO)O3)s2)cc1` the figure was 25.8% (active).
Take `CCOC(=O)C1(Cc2ccc(Cl)cc2)CCN(C(C)CCn2cccn2)CC1` (stereo unspecified): the inhibition is -7.01%.
Regarding `O=S(=O)(c1ccc(SCc2ccccc2)nc1)N1CCCCCC1`, the inhibition is -0.79%.
With `O=C(COC(=O)c1cnccn1)Nc1ccc(Cl)cc1C(F)(F)F` the figure was 5.86%; with `CCOc1ccc(C(CC(=O)O)n2cnnn2)cc1OC` (stereo unspecified), -3.65%; with `CCOc1ccc(CCNC(=O)C2CCN(c3ccc(N4CCOCC4)nn3)CC2)cc1OCC`, -16.1%.
With `CCCCCCCCCCCCn1ccc(=N)cc1` the figure was 34.3% (active).
With `O=C(Nc1ccccn1)C1CCN(S(=O)(=O)c2ccc3c(c2)OCCO3)CC1`, the inhibition is -7.97%.
Consider `Cc1ccc(Sc2ccc(NC(=O)c3ccc(F)cc3)cc2C#N)cc1`, for which the inhibition was -3.85%.
Take `Fc1ccc(COc2ccc(-c3nnco3)cc2)cc1`: the inhibition was 1.45%.
With `O=C(Nc1nnc([C@H]2C[C@H](O)[C@@H](CO)O2)s1)c1cccc(Cl)c1` the figure was -5.24%.
Turning to `CC(C)(C)NC(=O)NC(=O)COC(=O)C1(C)CC1(Cl)Cl` (stereo unspecified), the inhibition was -0.21%.
With `Cc1ccc(OC(=O)c2c(C)nn(-c3ccccc3)c2C)cc1` the figure was 4.97%; with `COCC1CCN(C(=O)C2CCC(=O)N(Cc3cccc(C(F)(F)F)c3)C2)CC1` (stereo unspecified), 9.85%; with `COc1ccc(C(=O)Nc2nc(-c3ccc(S(=O)(=O)N4CCOCC4)cc3)cs2)cc1`, 27.2% (active).
As to `CN(C)S(=O)(=O)c1ccc(NC(=O)COC(=O)c2n[nH]c3ccccc23)cc1`, the inhibition is 0.47%.
With `O=c1[nH]cccc1-c1nc2ccccc2n1Cc1ccc(Cl)cc1` the figure was 48.8% (active); with `COc1ccc(C)cc1NC(=O)CNCc1cccs1`, 0.34%.
With `Cc1ccc(SC(CC(=O)c2ccc(C(C)(C)C)cc2)C(=O)O)cc1` (stereo unspecified) the figure was -2%; with `Nc1nc(NC(=O)/C=C/c2ccc(F)cc2)nn1-c1ccccc1`, -4.74%.
With `CC(C)(C)c1ccc(C(=O)Nc2cc(Cl)c(Br)cc2C(=O)O)cc1` the figure was 21%.
Take `NC(=O)C1CCN(C(=O)c2ccc3c(=O)n(Cc4cccc(Br)c4)c(=S)[nH]c3c2)CC1`: the inhibition was 9.5%.
With `CCCOc1ccc(C2C(C(=O)c3ccc(C)o3)=C(O)C(=O)N2CCCn2ccnc2)cc1` (stereo unspecified) the figure was 39.3% (active); with `Cc1nc(CC(=O)NNS(=O)(=O)c2ccc(F)c(Cl)c2)cs1`, -3.65%; with `CCN(CC(=O)NCc1ccc(F)cc1)S(=O)(=O)c1ccc(Cl)s1`, -0.88%.
As to `COc1ccc(CCN2C(=O)C3CC=C(C)CC3C2=O)cc1OC` (stereo unspecified), the inhibition was -3.31%.
With `O=c1[nH]c(=O)n(Cc2ccco2)c2c1C(C(F)(F)F)(C(F)(F)F)N=C(c1ccco1)N2` the figure was -1.08%.
With `O=C(Nc1cccn(Cc2ccccc2Cl)c1=O)NC1CCCCC1` the figure was 24.9% (active).
With `CN(C(=O)CSc1nc(C2CC2)nc2ccccc12)c1nc(-c2ccccc2)cs1` the figure was -2.06%.
Turning to `C=CCNC(=O)CSc1nc2scc(-c3ccco3)c2c(=O)n1CC=C`, the inhibition is 25.2% (active).
With `O=C(c1ccco1)N1CCN(CC(=O)N(C2CCCCC2)C2CCS(=O)(=O)C2)CC1` (stereo unspecified) the figure was 7.46%; with `CC(=O)N1c2ccc(S(=O)(=O)N3CCCC(C(=O)NCc4ccc(Cl)cc4)C3)cc2CC1C` (stereo unspecified), 10.5%.
With `COC(=O)c1ccc2nc(-c3cccc(Br)c3)c(Cc3ccc(OC)cc3C)n2c1` the figure was -3.29%.
With `CCCN(C(=O)CSc1nnc(N)s1)c1c(N)n(Cc2ccccc2)c(=O)[nH]c1=O` the figure was -0.1%; with `Cc1ccc(S(=O)(=O)N(C)C)cc1NC(=O)c1ccc(-n2cncn2)c([N+](=O)[O-])c1`, -32.8%.
